Laboratory results from PubChem BioAssay (EPA / NIEHS).
Records with an inconclusive call do not appear. Calls of active or inactive are those of the source. The calls were made as follows, unless noted: active = hit-call score of the fitted dose curve at least 0.9, where 1 is the maximum; inconclusive = response in the unintended direction; inactive = score below 0.9.

What was measured:
[1] = biological target: human RAR-related Orphan Receptor gamma (RORg), RORC (gene 6097) (UniProt P51449); experiment: ATG_RORg_TRANS: Attagene TRANS-FACTORIAL HepG2 Assay for human RAR-related Orphan Receptor gamma (RORg) (AID 2283011);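 as to AC50: potency for induction of reporter transcripts above DMSO so activators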
Sequence of human RAR-related Orphan Receptor gamma (RORg), RORC (gene 6097) (P51449 whole entry, looked up, the tested form may be a part): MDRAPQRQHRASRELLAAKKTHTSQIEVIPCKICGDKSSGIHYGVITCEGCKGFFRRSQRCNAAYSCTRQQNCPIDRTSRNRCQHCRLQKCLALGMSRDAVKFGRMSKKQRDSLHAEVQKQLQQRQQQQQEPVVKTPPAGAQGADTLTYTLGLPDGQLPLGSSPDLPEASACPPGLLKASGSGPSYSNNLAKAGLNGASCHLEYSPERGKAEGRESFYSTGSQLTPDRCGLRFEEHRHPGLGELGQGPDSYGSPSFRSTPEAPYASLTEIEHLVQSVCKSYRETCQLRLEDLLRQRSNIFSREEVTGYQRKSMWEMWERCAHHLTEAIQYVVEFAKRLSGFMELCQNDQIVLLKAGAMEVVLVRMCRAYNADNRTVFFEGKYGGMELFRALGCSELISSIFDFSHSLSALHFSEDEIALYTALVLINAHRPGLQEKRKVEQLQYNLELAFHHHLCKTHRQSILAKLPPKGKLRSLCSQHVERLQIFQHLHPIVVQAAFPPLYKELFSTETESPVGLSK
Summary of the method: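 HepG2 cells transiently transfected with GAL4-UAS reporter units and chimeric RORg-Gal4 construct; after 24 h chemical exposure, reporter mRNA measured by RT-PCR with fluorescent capillary electrophoresis, gain of signal fitted against DMSO.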

[2] = biological target: Retinoic acid receptor RXR-alpha (Homo sapiens) (UniProt P19793); experiment: ATG_RXRa_TRANS: Attagene TRANS-FACTORIAL HepG2 Assay for human Retinoid X Receptor alpha (RXRa) (AID 2283012)
Sequence of Retinoic acid receptor RXR-alpha (Homo sapiens) (P19793 whole entry, looked up, the tested form may be a part): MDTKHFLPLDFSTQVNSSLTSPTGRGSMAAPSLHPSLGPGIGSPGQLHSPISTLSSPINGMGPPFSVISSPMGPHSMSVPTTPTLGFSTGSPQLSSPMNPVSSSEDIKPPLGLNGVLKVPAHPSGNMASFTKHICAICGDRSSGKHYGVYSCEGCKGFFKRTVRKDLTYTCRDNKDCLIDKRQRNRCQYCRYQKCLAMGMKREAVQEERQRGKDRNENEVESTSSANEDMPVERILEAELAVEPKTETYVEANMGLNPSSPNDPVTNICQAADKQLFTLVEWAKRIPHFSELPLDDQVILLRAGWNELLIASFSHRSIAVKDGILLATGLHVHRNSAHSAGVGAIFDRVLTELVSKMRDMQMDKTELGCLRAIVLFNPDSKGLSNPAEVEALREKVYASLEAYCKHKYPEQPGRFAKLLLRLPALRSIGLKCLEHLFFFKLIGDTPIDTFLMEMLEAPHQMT
Summary of the method: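 TRANS format reporting activity of exogenous RXRa-Gal4 chimera in transiently transfected HepG2, 24 h exposure. Reporter transcripts quantified by RT-PCR with capillary electrophoresis, with gain of signal scored relative to DMSO.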

[3] = biological target: human Retinoid X Receptor beta (RXRb), RXRB (gene 6257) (UniProt P28702); experiment: ATG_RXRb_TRANS: Attagene TRANS-FACTORIAL HepG2 Assay for human Retinoid X Receptor beta (RXRb) (AID 2283013)
Sequence of human Retinoid X Receptor beta (RXRb), RXRB (gene 6257) (P28702 whole entry, looked up, the tested form may be a part): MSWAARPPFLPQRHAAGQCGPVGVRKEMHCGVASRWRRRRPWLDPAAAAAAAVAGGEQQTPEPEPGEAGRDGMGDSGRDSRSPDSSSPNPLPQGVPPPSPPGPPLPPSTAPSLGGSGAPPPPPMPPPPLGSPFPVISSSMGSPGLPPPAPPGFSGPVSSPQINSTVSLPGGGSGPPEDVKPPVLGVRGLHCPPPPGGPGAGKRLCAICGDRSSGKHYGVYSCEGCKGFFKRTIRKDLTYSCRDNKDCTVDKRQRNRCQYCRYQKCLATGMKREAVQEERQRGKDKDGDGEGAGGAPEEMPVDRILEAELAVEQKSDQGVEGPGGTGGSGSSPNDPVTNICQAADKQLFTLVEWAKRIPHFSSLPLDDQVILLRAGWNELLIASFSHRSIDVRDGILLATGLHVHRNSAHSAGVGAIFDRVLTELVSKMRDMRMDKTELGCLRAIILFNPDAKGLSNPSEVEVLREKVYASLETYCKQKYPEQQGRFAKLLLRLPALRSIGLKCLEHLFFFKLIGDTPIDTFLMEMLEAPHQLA
Summary of the method: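 Readout is reporter transcript induction after 24 h dosing. It is measured by RT-PCR of total RNA followed by fluorescent capillary electrophoresis. HepG2 liver cells carry transfected multiple reporter units driven by an exogenous RXRb-Gal4 fusion; activity is relative to DMSO.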

[4] = biological target: human Thyroid Receptor alpha (THRa1), THRA (gene 7067) (UniProt P10827); experiment: ATG_THRa1_TRANS: Attagene TRANS-FACTORIAL HepG2 Assay for human Thyroid Receptor alpha (THRa1) (AID 2283014)
Sequence of human Thyroid Receptor alpha (THRa1), THRA (gene 7067) (P10827 whole entry, looked up, the tested form may be a part): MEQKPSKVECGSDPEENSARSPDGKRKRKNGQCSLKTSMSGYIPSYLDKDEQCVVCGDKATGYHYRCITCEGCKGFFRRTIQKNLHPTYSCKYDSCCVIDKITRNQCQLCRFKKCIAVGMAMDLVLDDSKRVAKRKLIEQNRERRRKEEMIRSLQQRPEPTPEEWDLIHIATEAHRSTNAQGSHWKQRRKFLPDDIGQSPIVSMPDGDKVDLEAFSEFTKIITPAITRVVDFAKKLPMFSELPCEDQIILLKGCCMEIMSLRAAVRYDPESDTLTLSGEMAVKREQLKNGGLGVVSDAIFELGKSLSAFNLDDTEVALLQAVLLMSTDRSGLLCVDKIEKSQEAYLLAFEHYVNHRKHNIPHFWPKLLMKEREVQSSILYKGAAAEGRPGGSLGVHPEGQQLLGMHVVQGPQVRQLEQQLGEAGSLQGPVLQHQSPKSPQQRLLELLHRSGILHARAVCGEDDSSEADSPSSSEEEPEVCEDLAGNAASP
Summary of the method: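 HepG2 cells transiently transfected with chimeric NR-Gal4 and GAL4-UAS reporter units, dosed 24 h. Reporter mRNA quantified by RT-PCR, fluorescent labeling, HpaI digestion and capillary electrophoresis; gain-of-signal fit versus DMSO.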

[5] = read-out: E-selectin (Homo sapiens) (UniProt P16581); experiment: BSK_3C_Eselectin: BioMAP Diversity Plus: 3C Assay for Eselectin Biomarker Activity (AID 2283015; active = hit-call score of the fitted dose curve at least 0.9, where 1 is the maximum; inactive = score below 0.9); details: primary human endothelial cells (HUVEC); actives raise or lower the signal
Summary of the method: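 Primary human umbilical vein endothelial cells (3C system), read 24 h after compound addition; E-selectin measured by ELISA. Bidirectional curve fitting against DMSO baseline; cytotoxicity by parallel SRB total-protein staining.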

[6] = read-out: Interleukin-1 alpha (IL1a), IL1A (gene 3552); experiment: BSK_BE3C_IL1a: BioMAP Diversity Plus: BE3C Assay for Interleukin-1 alpha (IL1a) Biomarker Activity (AID 2283016; active = hit-call score of the fitted dose curve at least 0.9, where 1 is the maximum; inactive = score below 0.9); details: primary human bronchial epithelial cells; actives raise or lower the signal
Summary of the method: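 IL-1a measured by ELISA after 24 h treatment of human primary bronchial epithelial cells, with gain or loss of signal fitted versus DMSO. Parallel cultures stained with SRB gauge overt cytotoxicity.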

[7] = read-out: Monocyte Chemoattractant Protein-1 (MCP1), CCL2 (gene 6347); experiment: BSK_3C_MCP1: BioMAP Diversity Plus: 3C Assay for Monocyte Chemoattractant Protein-1 (MCP1) Biomarker Activity (AID 2283017; active = hit-call score of the fitted dose curve at least 0.9, where 1 is the maximum; inactive = score below 0.9); details: primary human endothelial cells (HUVEC); actives raise or lower the signal
Summary of the method: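 Human umbilical vein endothelial cells (3C system) exposed to chemicals for 24 h; MCP-1 quantified by ELISA against the DMSO baseline with bidirectional fitting, and parallel SRB staining used to assess cytotoxicity.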

[8] = read-out: Human Leukocyte Antigen - DR isotype (HLADR), HLA-DRA (gene 3122); experiment: BSK_3C_HLADR: BioMAP Diversity Plus: 3C Assay for Human Leukocyte Antigen - DR isotype (HLADR) Biomarker Activity (AID 2283019; active = hit-call score of the fitted dose curve at least 0.9, where 1 is the maximum; inactive = score below 0.9); details: primary human endothelial cells (HUVEC); actives raise or lower the signal
Summary of the method: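 HUVEC monoculture, HLA-DR measured by ELISA 24 h after chemical dosing. Fitted bidirectionally against DMSO baseline; parallel SRB staining assessed cytotoxicity, with 3C proliferation read by SRB at 48 h.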

[9] = read-out: Interleukin-8 (IL8), CXCL8 (gene 3576); experiment: BSK_3C_IL8: BioMAP Diversity Plus: 3C Assay for Interleukin-8 (IL8) Biomarker Activity (AID 2283020; active = hit-call score of the fitted dose curve at least 0.9, where 1 is the maximum; inactive = score below 0.9); details: primary human endothelial cells (HUVEC); actives raise or lower the signal
Summary of the method: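 IL-8 was measured by ELISA in HUVEC cultures 24 h after chemical dosing, with gain or loss of signal fitted relative to DMSO. Parallel SRB total-protein staining tracked overt cytotoxicity.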

Measured: AC50

Sequence of E-selectin (Homo sapiens) (P16581 whole entry, looked up): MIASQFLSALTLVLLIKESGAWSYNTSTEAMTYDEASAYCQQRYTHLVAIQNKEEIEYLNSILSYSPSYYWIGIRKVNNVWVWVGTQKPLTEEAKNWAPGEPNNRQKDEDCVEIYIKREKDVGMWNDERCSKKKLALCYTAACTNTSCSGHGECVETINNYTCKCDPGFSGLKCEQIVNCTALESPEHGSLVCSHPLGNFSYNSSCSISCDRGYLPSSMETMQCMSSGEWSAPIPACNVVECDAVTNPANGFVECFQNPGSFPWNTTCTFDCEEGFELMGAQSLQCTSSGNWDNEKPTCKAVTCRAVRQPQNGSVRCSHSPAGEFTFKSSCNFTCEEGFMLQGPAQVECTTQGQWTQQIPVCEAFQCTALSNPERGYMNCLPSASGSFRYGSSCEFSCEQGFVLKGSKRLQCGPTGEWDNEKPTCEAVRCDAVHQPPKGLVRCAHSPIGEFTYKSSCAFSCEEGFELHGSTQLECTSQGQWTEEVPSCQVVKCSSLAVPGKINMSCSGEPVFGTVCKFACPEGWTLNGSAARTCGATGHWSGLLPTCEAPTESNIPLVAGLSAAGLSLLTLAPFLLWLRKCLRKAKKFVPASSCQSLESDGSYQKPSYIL

O=C(O)c1cccnc1C(=O)O
inactive: [1] | [2] | [3]

O=C1OC2(c3ccccc31)c1ccc(O)c(Br)c1Oc1c2ccc(O)c1Br
inactive: [1] | [2] | [3] | [4]
active: [5] 24.7 µM | [6] 9.21 µM | [7] 20 µM | [8] 20 µM | [9] 24.4 µM

C=CC(=O)OCCC#N
inactive: [1] | [2] | [3] | [4]

C=Cc1ccncc1
inactive: [2] | [3] | [4]
active: [1] 60.2 µM

CC(C)(C)C1=CC(=O)C(C(C)(C)C)=CC1=O
active: [1] 72 µM | [3] 13.7 µM
inactive: [2] | [4]

CC1C2CC(CC2C2CCCC(O)C2)C1(C)C (stereo not given)
inactive: [1] | [2] | [3]

O=CN1CCOCC1
inactive: [1] | [2] | [3] | [5] | [6] | [7] | [8] | [9]

Cc1c(C2(c3cc(Br)c(O)c(Br)c3C)OS(=O)(=O)c3ccccc32)cc(Br)c(O)c1Br
inactive: [1] | [2] | [4]

C=C1C[C@]23C[C@@]1(O)CC[C@H]2[C@@]12C=C[C@H](O)[C@@](C)(C(=O)O1)[C@H]2[C@@H]3C(=O)O
inactive: [1] | [2] | [3] | [4]

Cc1[nH]c(=O)c(C#N)cc1-c1ccncc1
inactive: [1] | [2] | [4]

C=CCCCCCCCCCC
inactive: [1] | [2] | [3] | [4]

CCOC(=O)CCc1ccccc1
inactive: [1] | [2] | [3]

CC(=O)C1(C)CC2=C(CCCC2(C)C)CC1C (stereo not given)
active: [3] 36.1 µM | [6] 20 µM | [7] 11 µM | [8] 10.4 µM | [9] 5.52 µM
inactive: [1] | [2]

C=C(C)[C@@H]1CC=C(C)C(=O)C1
inactive: [1] | [2] | [3] | [4]

COC(=O)c1cccnc1
inactive: [1] | [2] | [4]

CC(=O)c1ccccn1
inactive: [1] | [2] | [3] | [4]
